From PubChem BioAssay (Tox21) come the findings set out here.

Values without a mark were called inactive. Inconclusive results are not listed. The source made the active and inactive calls. Calls follow the shape of the dose curve; as a rule, active = well fitted curve in the direction sought with a large enough effect in the repeat runs; inconclusive = weak or mixed curves; inactive = no such curve, though single readings can be large; an effect the other way counts as inactive or inconclusive.

Test [1] is described as follows: qHTS RealTime-Glo MT Cell Viability Assay in HepG2 cells - 40 hour (AID 1224870). Also: nearly all actives have a fitted effect of over 50% in size. The gist of the method:
(§1)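 HepG2 cells mixed with RealTime-Glo MT reagents (NanoLuc plus cell-permeant prosubstrate) were seeded at 600 cells/well, incubated 5 h at 37 C/5% CO2, then pinned with compounds in DMSO; nonlytic luminescence tracked viability during 40 h treatment.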
(In qHTS, concentration-response curves come from the screen itself.)

A short description of test [2]: A CellTox Green Cytotoxicity Assay to monitor cytotoxicity in HEK293 cells - 40 hour (AID 1224871). Also: nearly all actives have a fitted effect of over 45% in size. In outline: (§2)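 Fluorescence intensity, read at 0, 8, 16, 24, 32 and 40 h of compound treatment, reflected dye binding to DNA of dead HEK293 cells; compounds (23 nL, DMSO) were added 5 h after plating cells with reagent.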
The nature of test [3]: qHTS RealTime-Glo MT Cell Viability Assay in HEK293 cells - 16 hour (AID 1224872). Also: top concentration of the series differs between compounds; nearly all actives have a fitted effect of over 50% in size. In outline:
(§3)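 Assay medium contained NanoLuc luciferase plus cell-permeant prosubstrate, added with HEK293 cells at 600 cells/well. After 5 h at 37 C/5% CO2 compounds were added; plates stayed at 37 C for 40 h with serial luminescence reads.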

Test [4] in a line: qHTS RealTime-Glo MT Cell Viability Assay in HepG2 cells - 8 hour (AID 1224873). Also: nearly all actives have a fitted effect of over 55% in size. In outline:
as §1

Test [5] is described as follows: qHTS RealTime-Glo MT Cell Viability Assay in HEK293 cells - 40 hour (AID 1224874). Also: nearly all actives have a fitted effect of over 50% in size. Also: potency is read from the fitted curve at half-maximal effect. Particulars: RealTime-Glo luminescence; max response: active compounds read low. The gist of the method:
(§4)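 Viable HEK293 cells reduce a cell-permeant prosubstrate; the product diffuses out and is consumed by NanoLuc in the medium to give light. Compounds went in after a 5 h incubation and plates were read over the treatment course.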

A short description of test [6]: A CellTox Green Cytotoxicity Assay to monitor cytotoxicity in HEK293 cells - 24 hour (AID 1224875). Also: series mostly up to about 77 µM; nearly all actives have a fitted effect of over 45% in size. The gist of the method:
as §2

A short description of test [7]: A CellTox Green Cytotoxicity Assay to monitor cytotoxicity in HepG2 cells - 16 hour (AID 1224876). Also: nearly all actives have a fitted effect of over 45% in size. In outline: (§5)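 Using 1536-well format, dye-containing HepG2 suspension was seeded, allowed 5 h at 37 C/5% CO2, dosed by pintool with compounds, positive and negative controls, and imaged for fluorescence across 40 h.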
Test [8] is described as follows: qHTS RealTime-Glo MT Cell Viability Assay in HepG2 cells - 32 hour (AID 1224877). Also: nearly all actives have a fitted effect of over 55% in size. In outline:
(§6)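 qHTS, HepG2, 600 cells/well, RealTime-Glo (NanoLuc + prosubstrate) added with cells; 5 h preincubation; DMSO compound addition; 37 C; luminescence at 0/8/16/24/32/40 h.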

Test [9] in a line: A CellTox Green Cytotoxicity Assay to monitor cytotoxicity in HepG2 cells - 24 hour (AID 1224878). Also: nearly all actives have a fitted effect of over 45% in size. In outline:
as §5

Test [10] in a line: A CellTox Green Cytotoxicity Assay to monitor cytotoxicity in HepG2 cells - 40 hour (AID 1224879). Also: nearly all actives have a fitted effect of over 40% in size. In outline: as §5
Test [11] is described as follows: qHTS RealTime-Glo MT Cell Viability Assay in HEK293 cells - 0 hour (AID 1224880). In outline: as §4
The nature of test [12]: A CellTox Green Cytotoxicity Assay to monitor cytotoxicity in HEK293 cells - 32 hour (AID 1224881). Also: nearly all actives have a fitted effect of over 40% in size. In outline:
as §2

Test [13] can be described thus: A CellTox Green Cytotoxicity Assay to monitor cytotoxicity in HepG2 cells - 0 hour (AID 1224882). Also: nearly all actives have a fitted effect of over 35% in size. In outline: as §5
Test [14] can be described thus: A CellTox Green Cytotoxicity Assay to monitor cytotoxicity in HepG2 cells - 32 hour (AID 1224883). Also: nearly all actives have a fitted effect of over 50% in size. In outline: as §5
The nature of test [15]: A CellTox Green Cytotoxicity Assay to monitor cytotoxicity in HEK293 cells - 8 hour (AID 1224884). Also: nearly all actives have a fitted effect of over 35% in size. The gist of the method: as §2
A short description of test [16]: qHTS RealTime-Glo MT Cell Viability Assay in HepG2 cells - 16 hour (AID 1224885). Also: nearly all actives have a fitted effect of over 50% in size. In outline:
as §6

Test [17] in a line: qHTS RealTime-Glo MT Cell Viability Assay in HEK293 cells - 24 hour (AID 1224886). The gist of the method:
as §3

A short description of test [18]: qHTS RealTime-Glo MT Cell Viability Assay in HEK293 cells - 8 hour (AID 1224887). The gist of the method:
as §4

A short description of test [19]: A CellTox Green Cytotoxicity Assay to monitor cytotoxicity in HEK293 cells - 16 hour (AID 1224888). Also: nearly all actives have a fitted effect of over 35% in size. The gist of the method: as §2
Test [20] can be described thus: qHTS RealTime-Glo MT Cell Viability Assay in HepG2 cells - 0 hour (AID 1224889). Also: nearly all actives have a fitted effect of over 50% in size. In outline:
as §6
% is scaled to controls: 0 for no effect and ±100 for the full control effect.

Take `CCCCCC[C@@H](O)C/C=C\CCCCCCCC(=O)O`: the Potency entry in test [1], in test [2], in test [3], in test [4], in test [6] and in test [7] was “inactive” each time. The Potency result in test [8], in test [9], in test [10], in test [11], in [12] and in test [13] was “inactive” in each case. Moreover, the Potency result in test [14], in [15], in test [16], in test [17], in [18] and in test [19] was “inactive” in each case. In test [5], the max response is 13.2%.
`O=C1c2ccccc2C(=O)C1c1ccc(Br)cc1`: the Potency entry in test [1], in test [2], in test [3], in test [4], in [6] and in [7] was “inactive” in each case. The Potency entry in test [8], in [9], in test [10], in test [11], in test [12] and in test [13] was “inactive” each time. The Potency entry in [14], in test [15], in test [16], in [17], in [18] and in test [19] was “inactive” throughout. Moreover, the Potency entry in [20] is “inactive”. Also, the max response in [5] was -7.99%.
For the compound `O=c1[nH]ncc2ccccc12`, the Potency entry in test [1], in test [2], in [3], in test [4], in test [6] and in test [7] was “inactive” in each case. The Potency entry in [8], in test [9], in test [10], in test [11], in test [13] and in [14] was “inactive” throughout. The Potency result in [15], in test [16], in test [17], in test [18] and in [19] was “inactive” throughout. Moreover, the max response in [5] is 6.19%.
Turning to `CO/N=C(/C(=O)N[C@@H]1C(=O)N2C(C(=O)O)=C(COC(N)=O)CS[C@H]12)c1ccco1`, the Potency entry in test [1], in test [2], in [3], in test [4], in [6] and in test [7] was “inactive” throughout. The Potency result in test [8], in test [9], in [10], in [11], in [12] and in [13] was “inactive” in each case. Moreover, the Potency entry in test [14], in test [15], in test [16], in test [17], in [18] and in [19] was “inactive” in each case. Also, the Potency result in test [20] was “inactive”. In addition, in test [5], the max response was 10.8%.
For the compound `C[C@@]12CCC[C@H]1[C@@H]1CC[C@H]3C[C@@H](O)CC[C@]3(C)[C@H]1CC2`, the Potency entry in [1], in test [2], in test [3], in [4], in test [6] and in test [7] was “inactive” throughout. Moreover, the Potency entry in [8], in test [9], in [10], in test [11], in [12] and in test [13] was “inactive” each time. In addition, the Potency entry in test [14], in test [15], in test [16], in test [17], in test [18] and in test [19] was “inactive” in each case. The Potency result in test [20] is “inactive”. For the same compound, the max response in [5] is 5.8%.
As for `OC[C@H]1O[C@@H](n2cnc3c(=S)nc[nH]c32)[C@H](O)[C@@H]1O`, the Potency result in test [1], in test [2], in [3], in [4], in test [6] and in [7] was “inactive” each time. The Potency entry in test [8], in [9], in test [10], in test [11], in [12] and in test [13] was “inactive” in each case. Besides, the Potency entry in test [14], in test [15], in test [16], in test [18], in test [19] and in test [20] was “inactive” in each case. Also, in test [5], the Potency was 21.3 µM (active).
On to `CN1C(=O)OC(C)(C)C1=O`, for which the Potency result in [1], in test [2], in test [3], in test [4], in test [6] and in [7] was “inactive” each time. The Potency result in [8], in [9], in test [10], in test [11], in test [12] and in test [13] was “inactive” throughout. Further, the Potency entry in test [14], in test [15], in test [16], in test [17], in test [18] and in test [19] was “inactive” in each case. Moreover, the max response in [5] was 0.839%.
